Screening results: PubChem, several laboratories
This is a sample that favours compounds with a hit; in the whole collection about 0.97% have one here.
TcdB GH inh: inhibitors of Clostridioides difficile toxin B glycohydrolase; TcdB glycohydrolase enzymatic assay, plate reader; inhibition, % at 9.99 µM; hit rate 0.24% among 350,000; in the data active means inhibition above about 10%
Mtb UGM inh: blocks M. tuberculosis UGM enzyme; inhibition, % at 10 µM; P9WIQ1; AID 504406; hit rate 0.06% among 320,000; purified UGM, fluorescence polarization probe displacement; in the data active means inhibition above about 10%, passing the limit was not always enough; inconclusive means no clear call, values can overlap the other calls
Rv3671c protease: Rv3671c (M. tuberculosis) protease inhibition. P9WHR9. hit rate 0.048% among 320,000. inhibition, % at 5.96 µM. AID 2606; in the data active means inhibition above about 38%;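 further: extracellular domain of Rv3671c used as enzyme; 0% = enzyme with DMSO and 100% = no enzyme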
Mtb BioA inh: BioA (M. tuberculosis) enzyme inhibition. purified M. tuberculosis BioA enzyme, plate reader. hit rate 0.096% among 360,000. AID 602481. inhibition, % at 9.99 µM; in the data active means inhibition above about 40%; inconclusive means no clear call, values can overlap the other calls
RecA splice inh: Mtb RecA intein splicing inhibition; cell-free RecA intein splicing, fluorescence; inhibition, % (no concentration beside the values); hit rate 0.75% among 290,000; AID 2221; in the data active means inhibition above about 30%; inconclusive means no clear call, values can overlap the other calls;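 further: 0% = vehicle wells and 100% = reference inhibitor control wells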
FadD28 FP inh: blocks FadD28 binding to the bisubstrate probe; fluorescence polarization; inhibition, % at 12.5 µM; hit rate 0.22% among 360,000; AID 588549; in the data active means inhibition above about 8.5%, passing the limit was not always enough; inconclusive means no clear call, values can overlap the other calls
Numbers without * were called inactive; i = inactive; ? = inconclusive; / = not tested or not shown.

SMILES	TcdB GH inh	Mtb UGM inh	Rv3671c protease	Mtb BioA inh	RecA splice inh	FadD28 FP inh
COc1ccc(CNC(=O)c2cc3c(s2)CN(Cc2ccccc2)C3)cc1	10*	/	-2	/	-1	-3
Cc1ccc(-c2ccc([C@@H]3[C@H]4CN(C(=O)c5cccnc5)CC(=O)N4[C@H]3CO)cc2)cc1	-1	/	/	/	/	/
CS(=O)(=O)N1[C@@H]2c3ccc(C4=CCCC4)c(=O)n3C[C@@H]2[C@@H](CO)[C@@H]1C(=O)NCCc1ccncc1	-1	/	/	0	/	/
CCc1ccc(NC(=O)CSc2nc(=O)n(CCCN3CCOCC3)c3c2CCCC3)cc1	0	3	2	3	2	1
CN1CC(=O)N/C1=N\C(=O)Nc1ccc(O)cc1	13*	0	-2	0	-8	-1
COc1cc(C2C(C#N)=C(N)Oc3n[nH]c(-c4cccnc4)c32)ccc1OCC(N)=O (stereo unspecified)	-1	-1	-24	/	46*	-2
CNC(=O)C[C@@H]1CC[C@H]2[C@H](COc3ccc(NC(=O)NC4CCCC4)cc3C(=O)N2C)O1	1	/	/	1	/	/
Cc1ccc(NC(=O)CN2C(=O)N/C(=C/c3ccco3)C2=O)cc1	/	-1	-2	0	10	-2
Cn1ncc(Br)c1C(=O)N/N=C/c1cccc(OC2CSC2)c1	31*	-3	-5	/	-3	-3
COc1ccc(-c2n[nH]c3c2C(c2ccc(OC)c(OC)c2)N(c2ccccc2)C3=O)cc1 (stereo unspecified)	/	0	-26	65*	13	-6
COc1ccc(NC(=O)O[C@H]2[C@H](OC(=O)Nc3ccc4c(c3)OCO4)[C@H](OC(=O)Nc3ccc4c(c3)OCO4)[C@@H](OC)O[C@@H]2CO)cc1	-1	/	/	/	/	/
COc1ccc(NC2CCCN(C(=O)CN3CCOC3=O)C2)cc1OC (stereo unspecified)	12*	3	-11	1	-3	-2
COc1ccc(NC(=O)N(C)C[C@H]2OCCCC[C@H](C)Oc3ccc(NC(=O)Nc4cccc5ccccc45)cc3C(=O)N([C@H](C)CO)C[C@H]2C)cc1	/	/	/	3	/	/
O=S(=O)(Oc1ccccc1/C=N/n1cnnc1)c1ccccc1	20*	3	4	/	2	0
CCOC(=O)c1c(C(F)(F)F)cc(-c2ccc(F)cc2)nc1C	/	0	6	/	-2	-1
Cc1[nH][nH]c(=O)c1C(c1ccc(-c2cccc(Cl)c2)o1)c1c(C)[nH][nH]c1=O	/	-2	-163	0	97*	0
Cc1ccc(C2=NS(=O)(=O)N(C)C(C(=O)NCc3cccs3)=C2)cc1	19*	4	3	1	-1	-3
O=C(N/N=C/c1c[nH]c2ccccc12)c1cc(Cl)ccc1O	1	4	11	-6	-6	16*
Cc1ccc(C2CC(=O)NC(SCC(=O)Nc3nccs3)=C2C#N)cc1 (stereo unspecified)	/	4	1	-1	-1	12*
COCC#Cc1ccc2c(c1)O[C@H](CN(C)C(=O)CC1CC1)[C@@H](C)CN([C@H](C)CO)S2(=O)=O	12*	/	/	-1	/	/
Oc1c(Br)cc(Br)cc1Oc1ccc(Br)cc1Br	/	1	-16	/	39*	/
O=C(O)C1Nc2ccc(Br)cc2C2C=CCC12 (stereo unspecified)	/	5	16	3	0	27*
Brc1ccc(Oc2ccc(Br)cc2Br)c(Br)c1	-1	1	-2	0	/	-4
CO[C@H]1CN(C)C(=O)c2cc(NC(=O)c3ccccc3)ccc2OC[C@@H](C)N(C(=O)C2CC2)C[C@H]1C	1	/	/	-1	/	/
Oc1ccc(CCc2ccccn2)cc1	14*	/	/	0	/	0
SMILES	TcdB GH inh	Mtb UGM inh	Rv3671c protease	Mtb BioA inh	RecA splice inh	FadD28 FP inh
O=C(Nc1ccc2nsnc2c1)N1CCCCC1	/	-1	-13	3	-3	0
COc1ccc([Si](C)(C)[C@@H]2[C@@H](CCO)O[C@]3(C(=O)N4c5c(cc(OC)cc53)C(C)=CC4(C)C)[C@H]2C)cc1	0	/	/	-3	/	/
COc1ccc(/C=C2\SC(=O)N(CC(=O)Nc3ccc(O)cc3)C2=O)cc1OC	1	-1	/	-3	-3	1
CC(=O)Nc1ccc(O)cc1	25*	3	7	0	/	0
COc1ccccc1NC(=O)c1nc(S(=O)(=O)Cc2ccccc2)ncc1Cl	1	-2	-11	0	3	-3
CCN(CC)CCCNC(=O)c1cc(Sc2nnc(C)s2)nc2ccccc12	/	25*	-3	/	2	-4
C[C@@H]1CN([C@H](C)CO)C(=O)Cc2cc(NC(=O)Nc3cccc4ccccc34)ccc2O[C@H]1CN(C)C	1	/	/	3	/	/
O=C(NCCO)C(=O)Nc1cc2c3c(c1)CC(=O)N3CCC2	0	4	-6	-1	21	-3
C[C@@H]1CN([C@H](C)CO)C(=O)c2cccc(NS(C)(=O)=O)c2O[C@@H]1CN(C)Cc1ccc(Cl)c(Cl)c1	-1	/	/	5	/	/
Cc1ccccc1-c1ccc([C@@H]2[C@@H](CO)N3CCCCN(S(C)(=O)=O)C[C@@H]23)cc1	0	/	/	2	/	/
C[C@@H]1CN([C@@H](C)CO)S(=O)(=O)c2ccc(C3=CCCC3)cc2O[C@H]1CN(C)C(=O)Cc1ccncc1	1	/	/	-5	/	/
COc1cc(C2C(C#N)=C(N)Oc3n[nH]c(C)c32)ccc1OC(=O)c1ccccc1 (stereo unspecified)	/	-4	-6	-2	38*	0
O=C(c1ccccc1)N1CC(=O)N2[C@@H](CO)[C@@H](c3ccc(C#Cc4ccccc4)cc3)[C@@H]2C1	0	/	/	/	/	/
O=C(CCCN1C(=O)/C(=C/c2ccccc2)SC1=S)Nc1ccc(C(=O)O)c(O)c1	1	-2	-11	3	38*	-3
C[C@@H]1CN([C@H](C)CO)S(=O)(=O)c2ccc(-c3ccncc3)cc2O[C@H]1CN(C)Cc1ccccc1	2	/	/	1	/	/
O=C(N/N=C\c1ccc(-c2ccccc2[N+](=O)[O-])o1)C1COc2cc3ccccc3cc2O1 (stereo unspecified)	/	2	-40	-1	13	0
CC(C)C[C@H]1C(=O)N2CCCC2[C@]2(O)O[C@](NC(=O)[C@@H]3C=C4c5cccc6[nH]cc(c56)CC4N(C)C3)(C(C)C)C(=O)N12 (stereo partly specified)	/	8	-40	-13	?	-3
COc1ccc2c3c([nH]c2c1)C(C)=NCC3	1	-2	-4	18	i	-6
COc1ccc(CNCCc2ccc3c(c2)OCO3)cc1Br	11*	0	5	-2	-1	?
